From PubChem BioAssay AID1159580 (chemical genetic matrix, 2015)
Several values for one entry are separate records, joined by “and”; a condition that tells them apart may be missing. Equal entries are not always repeated. Among all 5,500 compounds or so, about 2,000 (36%) were called active. Not shown: some 18% with an inconclusive outcome. Rule as the data show it: active = normalized growth mostly below about 0.91 (no sharp cut-off); inconclusive = no clear call, values can overlap the other calls; inactive = mostly above about 0.92. The list shows a part of the results. More than one record can exist for a structure, and the calls need not agree.

Test: chemical genetic growth profiling, strain panel (AID 1159580);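 also: tested at 20 µM; growth read once vehicle control cultures reached saturation at 30 °C; 1 = growth at the plate median or of vehicle wells; lower values mean less growth of the strain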
Conditions: S. cerevisiae deletion strains, growth OD

Q: For `CN1C2CCC1CC(OC(c1ccccc1)c1ccccc1)C2` (stereo not given), which normalized growth (locus YAL013W, strain DEP1, stronger effect = lower value) is on record?
A: 0.825 (active) and 1.01 (inactive)

Q: What about the normalized growth (locus YAL021C, strain ccr4, stronger effect = lower value) of the same compound?
A: 0.963 (inactive)

Q: And the normalized growth (locus YAL026C, strain drs2, stronger effect = lower value)?
A: 0.975 (inactive)

Q: And the normalized growth (locus YAL030W, strain snc1, stronger effect = lower value)?
A: 0.985 (inactive)

Q: What about the normalized growth (locus YAL040C, strain CLN3, stronger effect = lower value) of the same compound?
A: 0.98 (inactive)

Q: And the normalized growth (locus YBL061C, strain skt5, stronger effect = lower value)?
A: 0.989 (inactive)

Q: And the normalized growth (locus YBR009C, strain hhf1, stronger effect = lower value)?
A: 0.968 (inactive)

Q: What about the normalized growth (locus YBR021W, strain FUR4, stronger effect = lower value) of the same compound?
A: 1.02 (inactive)

Q: And the normalized growth (locus YBR023C, strain chs3, stronger effect = lower value)?
A: 0.994 (inactive)

Q: And the normalized growth (locus YBR171W, strain sec66, stronger effect = lower value)?
A: 0.977 (inactive)

Q: What about the normalized growth (locus YBR229C, strain ROT2, stronger effect = lower value) of the same compound?
A: 0.989 (inactive)

Q: And the normalized growth (locus YBR231C, strain swc5, stronger effect = lower value)?
A: 0.998 (inactive)

Q: And the normalized growth (locus YBR279W, strain paf1, stronger effect = lower value)?
A: 0.967 (inactive)

Q: What about the normalized growth (locus YCL011C, strain gbp2, stronger effect = lower value) of the same compound?
A: 0.982 (inactive)

Q: And the normalized growth (locus YCL016C, strain dcc1, stronger effect = lower value)?
A: 0.969 (inactive)

Q: And the normalized growth (locus YCL029C, strain bik1, stronger effect = lower value)?
A: 0.98 (inactive)

Q: What about the normalized growth (locus YCL069W, strain vba3, stronger effect = lower value) of the same compound?
A: 0.989 (inactive)

Q: And the normalized growth (locus YCR088W, strain abp1, stronger effect = lower value)?
A: 0.998 (inactive)

Q: And the normalized growth (locus YDL005C, strain med2, stronger effect = lower value)?
A: 0.977 (inactive)

Q: What about the normalized growth (locus YDL035C, strain GPR1, stronger effect = lower value) of the same compound?
A: 0.894 (inactive)

Q: And the normalized growth (locus YDL040C, strain nat1, stronger effect = lower value)?
A: 0.992 (inactive)

Q: What about the normalized growth (locus YDL074C, strain BRE1, stronger effect = lower value) of the same compound?
A: 0.665 (active)

Q: What about the normalized growth (locus YDL101C, strain DUN1, stronger effect = lower value) of the same compound?
A: 0.914 (inactive)

Q: What about the normalized growth (locus YDL134C, strain PPH21, stronger effect = lower value) of the same compound?
A: 0.924 (inactive)

Q: What about the normalized growth (locus YDL185W, strain tfp1, stronger effect = lower value) of the same compound?
A: 0.969 (inactive)

Q: And the normalized growth (locus YDL192W, strain arf1, stronger effect = lower value)?
A: 0.986 (inactive)

Q: And the normalized growth (locus YDR001C, strain nth1, stronger effect = lower value)?
A: 0.989 (inactive)

Q: What about the normalized growth (locus YDR069C, strain doa4, stronger effect = lower value) of the same compound?
A: 0.981 (inactive)

Q: And the normalized growth (locus YDR101C, strain arx1, stronger effect = lower value)?
A: 1 (inactive)

Q: And the normalized growth (locus YDR137W, strain rgp1, stronger effect = lower value)?
A: 1.01 (inactive)

Q: And the normalized growth (locus YDR150W, strain NUM1, stronger effect = lower value)?
A: 1.01 (inactive)

Q: And the normalized growth (locus YDR159W, strain sac3, stronger effect = lower value)?
A: 0.976 (inactive)

Q: What about the normalized growth (locus YDR162C, strain NBP2, stronger effect = lower value) of the same compound?
A: 0.778 (active)

Q: What about the normalized growth (locus YDR195W, strain ref2) of the same compound?
A: 0.975 (inactive)

Q: And the normalized growth (locus YDR297W, strain sur2, stronger effect = lower value)?
A: 0.981 (inactive)

Q: And the normalized growth (locus YDR318W, strain mcm21, stronger effect = lower value)?
A: 0.982 (inactive)

Q: And the normalized growth (locus YDR334W, strain swr1, stronger effect = lower value)?
A: 0.999 (inactive)

Q: And the normalized growth (locus YDR335W, strain msn5, stronger effect = lower value)?
A: 0.986 (inactive)

Q: And the normalized growth (locus YDR363W, strain ESC2, stronger effect = lower value)?
A: 1 (inactive)

Q: What about the normalized growth (locus YDR388W, stronger effect = lower value) of the same compound?
A: 0.972 (inactive)

Q: And the normalized growth (locus YDR392W, strain spt3, stronger effect = lower value)?
A: 0.87 (inactive)

Q: And the normalized growth (locus YDR502C, strain sam2, stronger effect = lower value)?
A: 0.964 (inactive)

Q: What about the normalized growth (locus YEL003W, strain gim4, stronger effect = lower value) of the same compound?
A: 0.983 (inactive)

Q: What about the normalized growth (locus YEL037C, strain rad23, stronger effect = lower value) of the same compound?
A: 0.977 (inactive)

Q: What about the normalized growth (locus YEL061C, strain CIN8 (second series), stronger effect = lower value) of the same compound?
A: 0.988 (inactive)

Q: What about the normalized growth (locus YEL061C, strain CIN8, stronger effect = lower value) of the same compound?
A: 0.983 (inactive)

Q: What about the normalized growth (locus YER002W, strain NOP16, stronger effect = lower value) of the same compound?
A: 0.989 (inactive)

Q: And the normalized growth (locus YER015W, strain faa2, stronger effect = lower value)?
A: 0.99 (inactive)

Q: And the normalized growth (locus YER016W, strain bim1, stronger effect = lower value)?
A: 0.949 (inactive)

Q: And the normalized growth (locus YER110C, stronger effect = lower value)?
A: 0.974 (inactive)

Q: What about the normalized growth (locus YER111C, strain swi4, stronger effect = lower value) of the same compound?
A: 1 (inactive)

Q: What about the normalized growth (locus YER155C, strain BEM2 (second series), stronger effect = lower value) of the same compound?
A: 0.985 (inactive)

Q: And the normalized growth (locus YER155C, strain BEM2, stronger effect = lower value)?
A: 0.805 (active)

Q: And the normalized growth (locus YER167W, strain BCK2, stronger effect = lower value)?
A: 0.939 (inactive)

Q: And the normalized growth (locus YFR010W, strain ubp6, stronger effect = lower value)?
A: 0.973 (inactive)

Q: What about the normalized growth (locus YGL078C, strain dbp3, stronger effect = lower value) of the same compound?
A: 0.98 (inactive)

Q: And the normalized growth (locus YGL086W, strain mad1, stronger effect = lower value)?
A: 0.951 (inactive)

Q: What about the normalized growth (locus YGL167C, strain pmr1, stronger effect = lower value) of the same compound?
A: 0.996 (inactive)

Q: What about the normalized growth (locus YGL173C, strain kem1, stronger effect = lower value) of the same compound?
A: 0.982 (inactive)

Q: And the normalized growth (locus YGL227W, strain vid30, stronger effect = lower value)?
A: 1 (inactive)

Q: What about the normalized growth (locus YGL240W, strain doc1, stronger effect = lower value) of the same compound?
A: 1.02 (inactive)

Q: And the normalized growth (locus YGL248W, strain PDE1, stronger effect = lower value)?
A: 0.842 (active)

Q: What about the normalized growth (locus YGL253W, strain hxk2, stronger effect = lower value) of the same compound?
A: 0.999 (inactive)

Q: And the normalized growth (locus YGR078C, strain PAC10, stronger effect = lower value)?
A: 0.802 (active) and 1.01 (inactive)

Q: And the normalized growth (locus YGR135W, strain pre9, stronger effect = lower value)?
A: 0.936 (inactive)

Q: And the normalized growth (locus YGR252W, strain gcn5, stronger effect = lower value)?
A: 0.895 (inactive)

Q: And the normalized growth (locus YHR013C, strain ard1, stronger effect = lower value)?
A: 0.924 (inactive)

Q: And the normalized growth (locus YHR027C, strain rpn1, stronger effect = lower value)?
A: 0.985 (inactive)

Q: What about the normalized growth (locus YHR030C, strain SLT2, stronger effect = lower value) of the same compound?
A: 0.839 (active)

Q: And the normalized growth (locus YHR079C, strain IRE1 (second series), stronger effect = lower value)?
A: 0.977 (inactive)

Q: And the normalized growth (locus YHR094C, strain hxt1, stronger effect = lower value)?
A: 0.977 (inactive)

Q: What about the normalized growth (locus YHR129C, strain ARP1, stronger effect = lower value) of the same compound?
A: 0.87 (active)

Q: What about the normalized growth (locus YHR142W, strain chs7, stronger effect = lower value) of the same compound?
A: 0.968 (inactive)

Q: What about the normalized growth (locus YHR200W, strain rpn10, stronger effect = lower value) of the same compound?
A: 0.981 (inactive)

Q: And the normalized growth (locus YIL066C, strain RNR3, stronger effect = lower value)?
A: 0.952 (inactive)

Q: And the normalized growth (locus YIL073C, strain SPO22, stronger effect = lower value)?
A: 0.804 (inactive)

Q: What about the normalized growth (locus YIL125W, strain kgd1, stronger effect = lower value) of the same compound?
A: 0.982 (inactive)

Q: And the normalized growth (locus YIR030C, strain dcg1, stronger effect = lower value)?
A: 0.986 (inactive)

Q: And the normalized growth (locus YJL092W, strain hpr5, stronger effect = lower value)?
A: 0.99 (inactive)

Q: And the normalized growth (locus YJL095W, strain BCK1 (second series), stronger effect = lower value)?
A: 0.987 (inactive)

Q: What about the normalized growth (locus YJL095W, strain BCK1, stronger effect = lower value) of the same compound?
A: 0.723 (active)

Q: And the normalized growth (locus YJL115W, strain asf1, stronger effect = lower value)?
A: 0.98 (inactive)

Q: And the normalized growth (locus YJL129C, strain trk1, stronger effect = lower value)?
A: 0.975 (inactive)

Q: What about the normalized growth (locus YJL134W, strain LCB3, stronger effect = lower value) of the same compound?
A: 0.997 (inactive)

Q: And the normalized growth (locus YJL154C, strain vps35, stronger effect = lower value)?
A: 0.975 (inactive)

Q: What about the normalized growth (locus YJL164C, strain tpk1, stronger effect = lower value) of the same compound?
A: 0.979 (inactive)

Q: And the normalized growth (locus YJL166W, strain qcr8, stronger effect = lower value)?
A: 1.01 (inactive)

Q: And the normalized growth (locus YJL168C, strain set2, stronger effect = lower value)?
A: 0.985 (inactive)

Q: What about the normalized growth (locus YJL187C, strain SWE1 (second series), stronger effect = lower value) of the same compound?
A: 0.888 (inactive)

Q: What about the normalized growth (locus YJL187C, strain SWE1, stronger effect = lower value) of the same compound?
A: 0.989 (inactive)
